Experimental findings from PubChem BioAssay AID2825 (Sanford-Burnham Center for Chemical Genomics, 2010) are described below.

Each structure is given as a SMILES string. Hit rate of the full screen: of about 330,000 compounds, about 1,300 (0.39%) were called active. The entries come from a sample that favours actives as a whole. A number with no mark means an inactive call.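 The calls were made as follows: active = inhibition of 50% or more; inactive = inhibition below 50%.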

What is called inhibition is the relative decrease from the control value, in per cent.

A short description of the assay: NALP3 inflammasome inhibitors in reconstituted yeast, primary screen, luminescence, uHTS (AID 2825).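 Also: plate controls were induced DMSO wells for no effect and uninduced yeast grown without galactose for full effect.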 The conditions noted are these: Yeast reconstituted NLRP3/ASC/caspase-1, beta-gal luminescence, 24 h; at 10 µM; active compounds read high.
As to `C[N+]1(C)CCOC(O)(c2ccc(-c3ccc(C4(O)C[N+](C)(C)CCO4)cc3)cc2)C1` (stereo not given), the inhibition is 5.92%. On to `CN(C)P(=S)(Nc1ccccc1)C(Cl)(Cl)Cl` (stereo not given), for which the inhibition is 24.4%. To `Cc1cc(OCc2cc(C(=O)O)oc2C)c2c3c(c(=O)oc2c1)CCCC3` belongs 13.3%; to `Cc1nc2nc(C)c(CCC(=O)N3CCC4(CC3)OCCO4)c(C)n2n1`, 11.1%. The figure for `N=c1ccccn1Cc1ccccc1` is 1.04%; for `O=C1/C(=C\c2ccc3c(c2)OCO3)N2CCC1CC2` it is 50.3% (active); for `c1cc2c(cc1C1OCC3C(c4ccc5c(c4)OCO5)OCC13)OCO2` (stereo not given) it is 16.8%.

For the compound `Cc1cc2ccccn2c1C(C[N+](=O)[O-])c1c(F)cccc1Cl` (stereo not given), the inhibition was 58.8% (active). The figure for `CSC1=NP(=S)(SC)N(C)c2nc3n(c21)CCC3` (stereo not given) is 14.6%; for `O=c1c2ccccc2nc(-c2ccco2)n1-c1ccc(Br)cn1` it is 15.6%; for `COCCNC(=O)CN1C2CCC1CC(O)(c1cccnc1)C2` (stereo not given) it is 21.8%. The figure for `Cc1ccc(-c2nc3ccccc3c(=O)n2-c2ccc(Br)cn2)cc1` is 54.6% (active).

Consider `C[C@]12CC[C@H](O)CC1=C([N+](=O)[O-])CC1C2CC[C@@]2(C)C1CC[C@@H]2O` (stereo not given in full), for which the inhibition is 21.9%.

Regarding `C/C=C/CC1(CC)C(=O)NC(=S)NC1=O`, the inhibition was 0.922%. Turning to `O=C(C1CC(=O)N(C2CCCC2)C1)N1CCC2(CC1)OCCO2` (stereo not given), the inhibition was 25.3%.

As for `CCCCCCCCCCCCn1ccc(=N)cc1`, the inhibition is 74.5% (active). To `COC(=O)C(O)(c1ccc(NC(=O)c2ccco2)c(OC)c1)C(F)(F)F` (stereo not given) belongs 6.52%; to `Cc1ccc2c(c1)=C/C(=C\c1c(O)[nH]c(=O)[nH]c1=O)C(=O)N=2`, 8.15%; to `COc1ccc2[nH]c3c(c2c1)CCN[C@H]3C`, 10%. The figure for `O=c1c2ccccc2nc(-c2ccccc2)n1-c1ccccn1` is -1.57%; for `CNC(=S)N/N=C1\C2CN3CCN(C2)CC1(c1ccccc1)C3` it is 2.33%. The figure for `C[C@]12CCC3C(CC[C@H]4C[C@@H](O)CC[C@]34C)C1CC[C@@H]2O` (stereo not given in full) is 63.7% (active); for `C[C@]12CCC3C(CC[C@H]4C[C@@H](O)CC[C@]34C)C1C[C@@H](O)[C@H]2O` (stereo not given in full) it is 50.2% (active); for `C[C@]12CC[C@H](O)C[C@H]1CC[C@@H]1C2CC[C@]2(C)[C@@H](C3=CC(=O)OC3)[C@@H](O)C[C@]12O` (stereo not given in full) it is 8.26%. Consider `NCCc1ccc(S(=O)(=O)F)cc1`, for which the inhibition is 13.1%. To `c1cc2c(cc1[C@H]1OC[C@H]3[C@@H]1CO[C@@H]3c1ccc3c(c1)OCO3)OCO2` belongs 15.5%; to `CC1=C2C(=O)C3C(CC=C4CC(OC5OC(O)C(O)C(O)C5CO)CCC43C)C2CCC12OC1CC(C)CNC1C2C` (stereo not given), 32.4%. The figure for `CN(C)CC1CCCCC1=O` (stereo not given) is 16.4%; for `COC(=O)C1=C(c2ccc3ccccc3c2)C[C@@H]2CC[C@H]1N2C(=O)NCCO` it is -5.73%. `CCN1CCN(c2nc3c(c(=O)[nH]2)CCC3)CC1`: the inhibition was 9.34%.
